# Screening data from PubChem BioAssay.
# Hits are enriched below; roughly 2.3% of the tested compounds scored in any of these assays.
# MCL1-BIM inh: disrupts human MCL1 binding to BIM-BH3 peptide; Q07820; GST-MCL1 / FITC-Bim-BH3 fluorescence polarization; inhibition, % at 10.9 µM; actives 0.68% (n = 320,000); AID 2057;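 active = inhibition above the mean inhibition of all tested compounds plus 3 SD, set per campaign, cut at about 40% in these data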;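 note: higher means more loss of mP so more displacement of Bim peptide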
# Mcl1-Bid inh: disrupts binding of human Mcl-1 to Bid peptide; Q07820; inhibition, % at 21.7 µM; actives 0.97% (n = 220,000); TR-FRET Mcl-1/Bid-Dy647 peptide binding, 1536-well;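 active = compounds that cut the binding signal by more than half at the single screening dose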;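 note: His-tagged Mcl-1 with europium anti-His antibody binding Bid BH3 peptide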
# Bcl-xL primary: blocks human Bcl-xL binding to Bim BH3 peptide | Q07817 | GST-Bcl-xL / FITC-Bim BH3 peptide fluorescence polarization | inhibition, % at 10.9 µM | actives 0.7% (n = 320,000) | AID 2129;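 active = inhibition above the mean of all tested compounds plus 3 SD, cutoff set per campaign, cut at about 30% in these data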;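 note: inhibitors lower millipolarization by displacing the labeled peptide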
# Bim-Mcl-1: inhibitors of Bim-Mcl-1 interaction, human; Bead-based flow cytometry, Bim peptide-Mcl-1 binding; inhibition, % at 10 µM; AID 1009; Q07820; actives 0.1% (n = 190,000); in the data active = inhibition above about 40%
# GLD-1 TGE inh: GLD-1-TGE RNA interaction inhibition (C. elegans). Q17339. purified GLD-1 + fluorescein TGE RNA, fluorescence polarization. inhibition, % at 5.96 µM. actives 0.44% (n = 320,000). AID 2280;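 active = percent inhibition above a per-plate cutoff, the plate mean of test compounds plus 3 SD, cut at about 30% in these data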
# Target sequence (Q17339 whole entry, looked up): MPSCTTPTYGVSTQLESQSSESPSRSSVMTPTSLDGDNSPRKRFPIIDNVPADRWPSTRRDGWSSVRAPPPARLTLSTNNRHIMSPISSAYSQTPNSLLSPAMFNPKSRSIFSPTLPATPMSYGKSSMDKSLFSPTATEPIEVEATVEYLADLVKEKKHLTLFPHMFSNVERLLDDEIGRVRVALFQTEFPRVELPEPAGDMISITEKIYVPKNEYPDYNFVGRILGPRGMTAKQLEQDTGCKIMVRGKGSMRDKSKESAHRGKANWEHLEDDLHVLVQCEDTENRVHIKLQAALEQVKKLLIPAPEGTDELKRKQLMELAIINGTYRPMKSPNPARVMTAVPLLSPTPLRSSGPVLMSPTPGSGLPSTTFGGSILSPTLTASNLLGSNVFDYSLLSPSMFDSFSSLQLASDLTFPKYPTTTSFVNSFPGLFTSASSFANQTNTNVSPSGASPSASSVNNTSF
# Mcl1-Noxa inh: disrupts binding of human Mcl-1 to Noxa peptide; TR-FRET Mcl-1/Noxa peptide binding, 2 h; inhibition, % at 21.7 µM; actives 1.5% (n = 220,000); AID 1022;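 active = compounds that cut the protein-peptide binding signal by more than 50% relative to plate controls in a single-dose test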;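 note: His-tagged Mcl-1 with rhodamine Noxa BH3 peptide and terbium anti-His antibody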
# A number is an active result; n = inactive; x = no result given.
SMILES,MCL1-BIM inh,Mcl1-Bid inh,Bcl-xL primary,Bim-Mcl-1,GLD-1 TGE inh,Mcl1-Noxa inh
CCCOC(=O)c1cc(-c2ccc(/C=C3/C(=O)N(C)C(=O)C(C#N)=C3C)o2)ccc1Cl,n,x,n,x,n,x
COc1ccc(C(=O)/C=C/c2ccc(N3CCCCC3)c([N+](=O)[O-])c2)cc1,n,100,n,n,n,n
NC(=O)[C@@H]1CCCN1Cc1c(C(=O)N2CCc3ccccc3C2)nc2ccc(Cl)cn12,43,x,41,x,36,x
COc1ccc(CCn2c(N)cc(=O)[nH]c2=O)cc1OC,n,n,n,n,n,n
Cc1nc2c(-c3ccc(Cl)cc3)c(C)[nH]n2c(=O)c1Cc1ccccc1,n,n,n,n,n,n
CC(C)(C)OC(=O)NC(Cc1ccccc1)C(=O)O (stereo unspecified),n,60,n,x,n,n
O=C1c2cccnc2C(Nc2ccc(Br)cc2)N1Cc1cccs1 (stereo unspecified),n,62,n,n,n,n
C/C(=N\NC(=O)c1cc(O)ccc1O)c1cccc(NC(=O)c2cccc(Cl)c2)c1,n,x,n,x,n,x
COC(=O)c1sc(-c2ccc(Cl)cc2)cc1N,n,n,n,x,n,n
Cc1cc(C)c(Nc2cc(S(=O)(=O)O)c(N)c3c2C(=O)c2ccccc2C3=O)c(C)c1,52,94,31,n,n,107
Nc1nnc(SCC(=O)Nc2ccccc2)s1,n,n,n,x,n,n
Cc1ccc(-c2nnc(SCC(=O)N/N=C/c3ccc(C)s3)n2-c2ccc(C)cc2)cc1,n,97,n,n,n,n
Cc1ccc(N(C(=O)C(F)(F)F)C(C(=O)NC2CCCCC2)c2cccs2)cc1C (stereo unspecified),n,66.1,n,n,n,n
CCCN(CCC)C(C(=O)Nc1cccc(OC)c1)c1ccccc1 (stereo unspecified),n,95.2,n,n,n,n
O=C(Nc1ccc2c(c1)OCCO2)C1CCN(c2ncccn2)CC1,n,n,n,n,n,n
CC1=Nc2ccc(C)cc2/C1=C/c1c(N)n2c(S(=O)(=O)C(C)C)nsc2nc1=O,x,n,x,n,x,81
Cc1ccc(-c2nnc(SCC(=O)N/N=C/c3ccccc3C(=O)O)n2-c2ccccc2)cc1,n,n,n,n,n,n
O=C(CSc1nnc(Cc2ccccc2)o1)N1CCc2ccccc21,n,n,n,n,n,n
FC(F)(F)c1ccc(Cl)c(N/N=C/c2ccc(N3CCOCC3)s2)c1,n,n,n,n,n,67
O=C(c1ccc(F)cc1)N1CCN(C2CC3CCC2C3)CC1 (stereo unspecified),n,n,n,n,n,n
CC(NC(=O)C(c1ccccc1)c1ccccc1)c1ccccc1 (stereo unspecified),n,x,n,x,n,x
Cc1cccn2c(=O)c(C=O)c(Cl)nc12,n,51,n,x,n,n
CSCC[C@H](NC(=O)OC(C)(C)C)c1nnc(SCC(=O)N(C)C)o1,n,n,n,n,n,67
CC1C(=O)NN=C1C(=O)N/N=C\c1ccc(O)cc1O (stereo unspecified),n,n,n,n,n,74
O=C(COC(=O)CC(c1ccccc1)c1ccccc1)Nc1cccc(F)c1,n,n,n,n,n,n
SMILES,MCL1-BIM inh,Mcl1-Bid inh,Bcl-xL primary,Bim-Mcl-1,GLD-1 TGE inh,Mcl1-Noxa inh
Cc1ccc(-n2nc(-c3cccnc3)cc2C(=O)N2CCOCC2)c(C)c1,n,n,n,n,n,n
O=C(/C=C/c1ccco1)NC(=S)Nc1cc(-c2nc3ccccc3s2)ccc1Cl,n,63,n,n,n,64
COc1ccc(CCNC(=O)c2ccc(Cl)cc2Cl)cc1OC,n,82.5,n,n,n,n
Cc1cc(NC(=O)CSc2ccc3ccccc3c2)no1,n,n,n,n,n,53
Cc1ccc(C)c2nc(Cl)c(C#N)cc12,n,n,n,n,n,n
Oc1ccc(Nc2ncnc3c2oc2ccccc23)cc1,n,x,n,x,n,x
CC(/C=C1\SC(=S)N(NS(=O)(=O)c2ccccc2)C1=O)=C\c1ccccc1,n,n,n,x,n,79
Cc1cccc(-n2cc(-c3ccccc3)[nH]c2=S)c1,n,x,n,x,n,x
CCOc1ccc(NC(=O)c2cc3c(C)nc4ccccc4c3o2)cc1,n,52,n,n,n,n
CC(=O)OCCCN1C(=O)c2cccc3cc(Br)cc(c23)C1=O,n,x,n,x,n,x
Cc1ccc(CN2C(=O)N/C(=C\c3ccc(-c4ccc(C(=O)O)cc4C)o3)C2=O)cc1,n,n,n,x,n,56.6
CC(=O)Nc1ccc(-n2cc(-c3ccccc3)[nH]c2=S)cc1,n,n,n,n,n,53
O=C(CCSCCC(=O)NCc1ccco1)NCc1ccco1,n,n,n,n,n,54.4
O=C(COC(=O)C1CC2C=CC1C2)NCc1ccco1 (stereo unspecified),n,n,n,n,n,65.7
CC(=O)c1ccc(NC(=O)C2Cc3ccccc3CN2C(=O)c2ccccc2)cc1 (stereo unspecified),n,n,n,n,n,n
CN1CCN(c2ccccc2NC(=O)c2ccc(-c3ccc(Cl)cc3Cl)o2)CC1,n,n,n,n,n,65
O=C(Nc1ccc(N2CCOCC2)cc1)c1cnsn1,x,n,x,n,x,n
COc1ccccc1N1CCN(C2=Nc3cccc4cccc2c34)CC1,n,n,n,n,n,n
CCN1CCN(CC(=O)Nc2cc(S(=O)(=O)N3CCCCC3)ccc2Cl)CC1,x,x,x,x,n,x
CCCCC1=CC2=CC(=O)C(C)(OC(=O)CC)C(=O)C2=CN1CCN1CCOCC1 (stereo unspecified),n,n,31,x,n,n
CCOC(=O)c1sc2nc3c(SCCC(=O)O)cc(C(=O)c4cc(OC)ccc4O)cn3c(=O)c2c1C,x,85,x,n,x,87
O=C(O)c1cc(-c2ccco2)nn1-c1ccc(Cl)cc1,x,n,x,n,x,80.8
COc1ccc(-c2csc(Nc3ccc(C)cn3)n2)cc1OC,n,n,n,n,n,n
CN(Cc1ccco1)S(=O)(=O)c1nnc(NC(=O)c2cccc(Cl)c2)s1,n,x,n,x,n,x
Cc1ccc2c(c1)C1C=CCC1C(C(=O)O)N2 (stereo unspecified),108,89,62,n,n,107
O=C(Nc1cc(Cl)ccc1Cl)c1ccco1,n,x,n,x,n,x
CCOC(=O)c1cccc(NC(=O)CNS(=O)(=O)c2cccs2)c1,n,n,n,n,n,n
CCOC(=O)C1=C(C)OC(N)=C(C#N)C1c1ccccc1 (stereo unspecified),n,n,n,n,n,n
CN(C)/C=C/C(=O)c1ccc(C(F)(F)F)cc1F,n,n,n,100,n,n
CC(=O)C12CCCCC1CC1C3CC(C)C4(O)CC(=O)CCC4(C)C3CCC12C (stereo unspecified),n,x,n,x,n,x
